# Data: PubChem BioAssay (NCATS)
# Active and inactive are the calls of the source. Calls come from the whole dose curve.
# How the values were obtained:
# Assay in all cases: Confirmatory Screen for Target Class Profiling of Small Molecule Inhibitors of Methyltransferases (AID 1745852); for activity change, negative = inhibition: % is set by controls: 0 for no effect and ±100 for the full control effect
# [1] = target: Catechol O-methyltransferase (Homo sapiens) (UniProt P21964); settings: MTase-Glo luminescence, SAH detection, recombinant enzyme; measured here: COMT max response; stronger effect = lower value
# Sequence of Catechol O-methyltransferase (Homo sapiens) (P21964 whole entry, looked up): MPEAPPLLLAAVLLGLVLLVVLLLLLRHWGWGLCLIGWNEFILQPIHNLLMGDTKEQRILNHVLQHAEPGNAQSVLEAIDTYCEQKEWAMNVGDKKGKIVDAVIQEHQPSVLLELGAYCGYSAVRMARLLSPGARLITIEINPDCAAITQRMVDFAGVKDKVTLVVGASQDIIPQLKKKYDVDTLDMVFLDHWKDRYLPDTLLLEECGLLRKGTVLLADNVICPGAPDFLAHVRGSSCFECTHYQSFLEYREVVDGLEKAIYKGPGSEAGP
# [2] = target: Guanidinoacetate N-methyltransferase (Homo sapiens) (UniProt Q14353); settings: MTase-Glo luminescence, SAH detection, recombinant enzyme; activity change, negative = inhibition: at 57.3 µM (top of the series) unless noted; series mostly up to 57.3 µM
# [3] = target: Nicotinamide N-methyltransferase (Homo sapiens) (UniProt P40261); settings: MTase-Glo luminescence, SAH detection, recombinant enzyme; measured here: NNMT max response; stronger effect = lower value
# Sequence of Nicotinamide N-methyltransferase (Homo sapiens) (P40261 whole entry, looked up): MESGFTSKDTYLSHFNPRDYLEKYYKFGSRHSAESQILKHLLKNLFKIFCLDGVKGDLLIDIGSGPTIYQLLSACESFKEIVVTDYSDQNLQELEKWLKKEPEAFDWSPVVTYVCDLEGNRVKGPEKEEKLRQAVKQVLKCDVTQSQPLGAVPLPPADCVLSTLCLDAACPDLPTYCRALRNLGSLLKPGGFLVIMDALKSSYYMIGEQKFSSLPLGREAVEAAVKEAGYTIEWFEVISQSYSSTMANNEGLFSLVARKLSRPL
# [4] = target: Phenylethanolamine N-methyltransferase (Homo sapiens) (UniProt P11086); settings: MTase-Glo luminescence, SAH detection, recombinant enzyme; measured here: PNMT max response; stronger effect = lower value
# Sequence of Phenylethanolamine N-methyltransferase (Homo sapiens) (P11086 whole entry, looked up): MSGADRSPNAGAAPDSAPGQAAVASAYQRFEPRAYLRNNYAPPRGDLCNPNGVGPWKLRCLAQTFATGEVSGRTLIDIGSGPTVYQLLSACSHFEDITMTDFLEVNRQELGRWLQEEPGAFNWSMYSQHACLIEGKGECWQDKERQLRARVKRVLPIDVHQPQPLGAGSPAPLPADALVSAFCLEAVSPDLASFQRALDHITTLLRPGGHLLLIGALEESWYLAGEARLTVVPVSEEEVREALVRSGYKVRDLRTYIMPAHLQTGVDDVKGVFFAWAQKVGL
# Potency is the fitted concentration of half-maximal effect.
SMILES,activity [1] [%],Potency [2],activity [3] [%],activity [4] [%],"activity change, negative = inhibition [2] [%]"
O=c1c2ccccc2n2c(-c3cc(Cl)ccc3O)nnc2n1Cc1ccc(F)cc1,-12.1,27.1 µM (active),-13.1,-27.8,–
COc1ccc(-c2nnn3c2nc(NCCc2ccc(OC)c(OC)c2)c2ccccc23)cc1,-10.5,–,-12.4,-9.28,-2.81
CCN1CCN(c2nc3c(S(=O)(=O)c4ccc(Br)cc4)nnn3c3ccccc23)CC1,1.75,–,-1.61,-3.25,2.08
